Reference: PubChem BioAssay (Tox21)
Inconclusive results are not listed. The source made the active and inactive calls. Unless noted, calls follow the shape of the full dose curve.

Tests used:
[1] = Nuclear factor erythroid 2-related factor 2/antioxidant responsive element (Nrf2/ARE) small molecule agonists: qHTS cell viability counter screen in human keratinocytes (AID 1919968; active = well fitted curve in the direction sought with a large enough effect in the repeat runs; an effect the other way counts as inactive or inconclusive; also: nearly all actives have a fitted effect of over 55% in size)
In short: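 Cytotoxicity was multiplexed with the Nrf2/ARE luciferase assay in the same wells. Stably transfected HaCaT keratinocytes were treated with test compounds for 23 h at 37 C. Cell viability was then measured by CellTiter-Fluor fluorescence.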

[2] = Nuclear factor erythroid 2-related factor 2/antioxidant responsive element (Nrf2/ARE) small molecule agonists: luciferase reporter gene qHTS assay in human keratinocytes (AID 1919969); also: nearly all actives have a fitted effect of over 35% in size
[3] = target: Gonadotropin-releasing hormone receptor (Homo sapiens) (UniProt P30968); assay: Human gonadotropin-releasing hormone receptor (GnRHR) small molecule agonists, calcium flux assay in GnRHR-HEK293 cells (AID 1920063); also: nearly all actives have a fitted effect of over 35% in size
Gonadotropin-releasing hormone receptor (Homo sapiens), sequence (P30968 whole entry, looked up): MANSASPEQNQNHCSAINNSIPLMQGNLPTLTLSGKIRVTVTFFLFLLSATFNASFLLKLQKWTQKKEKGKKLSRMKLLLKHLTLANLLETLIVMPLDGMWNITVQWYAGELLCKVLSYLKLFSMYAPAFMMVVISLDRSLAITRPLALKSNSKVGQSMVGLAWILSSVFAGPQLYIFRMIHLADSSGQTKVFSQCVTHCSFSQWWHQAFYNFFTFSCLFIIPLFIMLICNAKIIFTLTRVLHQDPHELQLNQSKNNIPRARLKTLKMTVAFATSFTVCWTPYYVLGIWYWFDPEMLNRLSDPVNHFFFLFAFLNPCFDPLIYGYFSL
In short: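 Agonist activity was measured as intracellular calcium flux in HEK293 cells engineered to stably express human GnRHR. After dye loading for 1 hour at 37 C, compounds in DMSO were added and fluorescence was followed for 3 minutes.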

[4] = target: KiSS-1 receptor (Homo sapiens) (UniProt Q969F8); assay: Human kisspeptin (KISS1R) small molecule agonists, calcium flux assay in KISS1R-HEK293 cells (AID 1920064; active = well fitted curve in the direction sought with a large enough effect in the repeat runs; an effect the other way counts as inactive or inconclusive)
KiSS-1 receptor (Homo sapiens), sequence (Q969F8 whole entry, looked up): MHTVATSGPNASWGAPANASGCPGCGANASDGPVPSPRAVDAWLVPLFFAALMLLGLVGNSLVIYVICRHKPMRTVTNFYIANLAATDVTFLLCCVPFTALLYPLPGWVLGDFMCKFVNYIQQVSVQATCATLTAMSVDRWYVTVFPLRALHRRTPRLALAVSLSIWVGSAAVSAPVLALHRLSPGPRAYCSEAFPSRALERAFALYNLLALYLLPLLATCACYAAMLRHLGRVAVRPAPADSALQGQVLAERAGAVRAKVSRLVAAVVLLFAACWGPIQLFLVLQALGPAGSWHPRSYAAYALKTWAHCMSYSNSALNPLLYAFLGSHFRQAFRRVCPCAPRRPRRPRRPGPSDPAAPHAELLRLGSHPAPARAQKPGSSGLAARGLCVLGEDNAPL
In short: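 Agonist activity is monitored as intracellular calcium rise in engineered HEK293 cells carrying human KISS1R. Cells are dye-loaded for 1 h at 37 C before compound addition, and fluorescence is recorded for 3 min.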

[5] = G protein-coupled receptor (GPCR) small molecule agonists, calcium flux assay: HEK293 wild type cell line counter screen (AID 1920065)
In short: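 Seed cells, incubate 18 h (37 C, 5% CO2); add calcium dye, 1 h at 37 C; pin-transfer compounds, ATP control or DMSO; read fluorescence 480/540 nm each second for 3 min.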

[6] = p53 small molecule agonists, cell-based qHTS assay with human liver microsomes (AID 1963577)
In short: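 Cells carrying a p53-responsive bla reporter were rested 5 h (37 C, 5% CO2) before compound transfer. Human liver microsomes plus NADPH, 0.5 mg/mL final apiece, supplied metabolism during the 16 h 37 C exposure.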

[7] = p53 small molecule agonists, cell-based qHTS assay with rat liver microsomes (AID 1963578)
In short: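 Fluorescence from a beta-lactamase reporter under a p53 response element was measured after cells had been incubated 16 h at 37 C with test compound and rat liver microsomes plus NADPH (0.5 mg/mL final each).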

[8] = p53 small molecule agonists, cell-based qHTS assay with human liver microsomes: qHTS cell viability counter screen (AID 1963579); also: nearly all actives have a fitted effect of over 45% in size
In short: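 Seed p53RE-bla cells at 4,000 per well; incubate 5 h at 37 C; add compound, human liver microsomes and NADPH; incubate 16 h at 37 C; add CellTiter-Glo; after 30 min at room temperature, read luminescence.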

[9] = p53 small molecule agonists, cell-based qHTS assay with rat liver microsomes: qHTS cell viability counter screen (AID 1963580); also: nearly all actives have a fitted effect of over 45% in size
In short: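 Luminescent ATP readout (CellTiter-Glo, 30 min at room temperature) reports viability of p53RE-bla HCT-116 cells after 16 h at 37 C with test compounds under metabolic activation by rat liver microsomes and NADPH at 0.5 mg/mL final each.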

[10] = p53 small molecule agonists, cell-based qHTS assay: qHTS cell viability counter screen (AID 1963581); also: nearly all actives have a fitted effect of over 45% in size
In short: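 Viability was counter-screened in parallel with the p53 agonist reporter by measuring intracellular ATP luminescence in the same HCT-116 p53RE-bla wells after 16 h compound treatment at 37 C.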

[11] = p53 small molecule agonists, cell-based qHTS assay (AID 1963582; active = well fitted activation curve with a large enough effect in the signal ratio in the repeat runs, not every such curve was filed as active; the % refers to the signal ratio)
In short: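 Cells carrying a p53-responsive bla reporter are treated with test compounds for 16 h at 37 C; beta-lactamase activity is then detected with LiveBLAzer B/G FRET substrate after 2 h at room temperature.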

[12] = target: 5-hydroxytryptamine receptor 2A (Homo sapiens) (UniProt P28223); assay: 5-hydroxytryptamine receptor 2A (HTR2A) small molecule agonists, cell-based qHTS assay (AID 1963587); also: nearly all actives have a fitted effect of over 30% in size
5-hydroxytryptamine receptor 2A (Homo sapiens), sequence (P28223 whole entry, looked up): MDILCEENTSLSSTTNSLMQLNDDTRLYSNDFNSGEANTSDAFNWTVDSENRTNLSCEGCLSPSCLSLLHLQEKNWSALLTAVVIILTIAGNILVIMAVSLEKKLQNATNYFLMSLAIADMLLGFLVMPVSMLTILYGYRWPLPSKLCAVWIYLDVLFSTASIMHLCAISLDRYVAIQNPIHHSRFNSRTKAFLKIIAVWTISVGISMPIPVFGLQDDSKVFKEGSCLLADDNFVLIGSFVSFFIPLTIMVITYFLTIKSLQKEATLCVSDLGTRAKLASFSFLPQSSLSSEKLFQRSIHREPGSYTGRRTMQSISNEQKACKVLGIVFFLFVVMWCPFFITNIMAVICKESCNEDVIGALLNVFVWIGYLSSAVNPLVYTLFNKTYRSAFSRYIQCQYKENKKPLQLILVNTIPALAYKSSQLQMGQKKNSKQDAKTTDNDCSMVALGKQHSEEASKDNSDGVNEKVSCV
In short: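 HTR2A-CHO cells, plated 18 h at 37 C/5% CO2, dye-loaded 1 h at 37 C; compounds in DMSO added by pin tool (agonist mode). Intracellular calcium flux read as kinetic fluorescence on FDSS over 2 min at 1 s intervals.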

[13] = target: Muscarinic acetylcholine receptor M1 (Homo sapiens) (UniProt P11229); assay: Cholinergic receptor muscarinic 1 (CHRM1) small molecule antagonists, cell-based qHTS assay (AID 1963588); also: nearly all actives have a fitted effect of over 40% in size
Muscarinic acetylcholine receptor M1 (Homo sapiens), sequence (P11229 whole entry, looked up): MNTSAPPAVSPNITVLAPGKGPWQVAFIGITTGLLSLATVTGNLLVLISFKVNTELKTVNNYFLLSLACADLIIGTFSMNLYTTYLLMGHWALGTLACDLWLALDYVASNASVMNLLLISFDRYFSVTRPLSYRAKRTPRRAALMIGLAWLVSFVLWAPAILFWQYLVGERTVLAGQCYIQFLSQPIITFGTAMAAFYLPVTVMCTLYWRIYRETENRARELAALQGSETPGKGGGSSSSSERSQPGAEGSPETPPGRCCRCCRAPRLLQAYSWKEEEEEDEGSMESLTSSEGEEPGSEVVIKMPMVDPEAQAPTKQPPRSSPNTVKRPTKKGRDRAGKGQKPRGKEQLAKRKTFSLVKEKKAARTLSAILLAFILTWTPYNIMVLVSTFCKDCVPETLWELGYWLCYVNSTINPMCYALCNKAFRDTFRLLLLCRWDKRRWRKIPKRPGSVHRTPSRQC
In short: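 Compounds were tested at 15 concentrations in three independent runs. Dye-loaded CHRM1-CHO cells were exposed 5 min at room temperature before stimulation by acetylcholine added at 50nM. Intracellular calcium was read kinetically on FDSS for 3 min.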

[14] = target: Muscarinic acetylcholine receptor M1 (Homo sapiens) (UniProt P11229); assay: Cholinergic receptor muscarinic 1 (CHRM1) small molecule agonists, cell-based qHTS assay (AID 1963589); also: nearly all actives have a fitted effect of over 35% in size
In short: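 Cells were plated and incubated 18 h at 37 C/5% CO2, loaded with calcium dye for 1 h at 37 C, then treated with compounds in DMSO. Fluorescence was recorded kinetically at 1 sec intervals.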

[15] = cAMP Responsive Elements (CRE) small molecule agonists, cell-based qHTS assay (AID 1963590)
In short: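 Cells carrying a CRE-driven beta-lactamase reporter (HEK 293T) are seeded, incubated overnight (18 h), and treated with test compounds for 3 h at 37 C; reporter activity is then detected with a FRET substrate after 2 h at room temperature.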

[16] = cAMP Responsive Elements (CRE) small molecule antagonists, cell-based qHTS assay (AID 1963591; active = well fitted inhibition curve with a large enough effect in the signal ratio in the repeat runs, not every such curve was filed as active; the % refers to the signal ratio)
In short: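 Cells (CRE-bla HEK 293T, DMEM with 10% dialyzed FBS and 25 mM HEPES) are seeded and incubated 18 h. Compounds are added with NKH477 agonist at 0.25 uM final for 3 h, then FRET substrate for 2 h.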

[17] = target: Beta-2 adrenergic receptor (Homo sapiens) (UniProt P07550); assay: Adrenergic beta2 receptor (ADRB2) small molecule antagonists, cell-based qHTS assay (AID 1963592); also: series mostly up to about 92 µM; nearly all actives have a fitted effect of over 50% in size
Beta-2 adrenergic receptor (Homo sapiens), sequence (P07550 whole entry, looked up): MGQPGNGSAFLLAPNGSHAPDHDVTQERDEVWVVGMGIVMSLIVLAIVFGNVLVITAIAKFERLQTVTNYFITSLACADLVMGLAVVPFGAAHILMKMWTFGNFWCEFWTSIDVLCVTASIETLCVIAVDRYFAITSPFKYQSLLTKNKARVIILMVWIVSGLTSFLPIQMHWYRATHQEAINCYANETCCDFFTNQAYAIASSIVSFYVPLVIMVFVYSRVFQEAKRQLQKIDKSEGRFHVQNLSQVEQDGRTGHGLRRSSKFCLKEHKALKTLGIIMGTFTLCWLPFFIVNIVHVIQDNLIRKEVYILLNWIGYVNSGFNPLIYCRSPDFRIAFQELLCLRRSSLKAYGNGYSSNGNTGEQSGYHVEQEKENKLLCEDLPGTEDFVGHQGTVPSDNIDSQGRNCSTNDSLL
In short: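 Assay format: CHO-ADRB2 cells, 18-20hr seeding at 37C/5% CO2, then compound plus 1nM isoproterenol agonist mix for 0.5hr RT. Homogeneous time-resolved fluorescence cAMP detection after 1hr, expressed as 665/615 nm ratio.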

[18] = target: Beta-2 adrenergic receptor (Homo sapiens) (UniProt P07550); assay: Adrenergic beta2 receptor (ADRB2) small molecule agonists, cell-based qHTS assay (AID 1963593);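 also: CHO cells stably overexpressing human ADRB2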
In short: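 CHO cells stably over-expressing ADRB2 were plated overnight at 37C, then dosed with compounds plus a stimulation mix containing 100uM IBMX and 25uM Ro-20-1724 for 0.5hr at room temperature. cAMP was measured by HTRF competition, 1hr.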

[19] = target: D(2) dopamine receptor (Homo sapiens) (UniProt P14416); assay: Dopamine D2 receptor (DRD2) small molecule agonists, cell-based qHTS assay (AID 1963594); also: nearly all actives have a fitted effect of over 35% in size
D(2) dopamine receptor (Homo sapiens), sequence (P14416 whole entry, looked up): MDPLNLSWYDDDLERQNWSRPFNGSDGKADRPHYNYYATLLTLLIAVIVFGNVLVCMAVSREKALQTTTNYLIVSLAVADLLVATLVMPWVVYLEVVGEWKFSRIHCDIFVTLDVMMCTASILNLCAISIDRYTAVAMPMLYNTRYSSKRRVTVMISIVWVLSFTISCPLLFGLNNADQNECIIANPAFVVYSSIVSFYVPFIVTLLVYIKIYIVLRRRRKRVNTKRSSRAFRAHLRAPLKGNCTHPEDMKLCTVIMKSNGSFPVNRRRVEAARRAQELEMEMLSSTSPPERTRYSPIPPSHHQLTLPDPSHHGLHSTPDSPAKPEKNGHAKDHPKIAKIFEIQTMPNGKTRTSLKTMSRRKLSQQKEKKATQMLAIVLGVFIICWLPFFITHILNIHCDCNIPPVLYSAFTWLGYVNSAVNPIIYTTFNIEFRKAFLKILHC
In short: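 HEK293 cells stably expressing DRD2 were cultured 24 h at 37 C, then given Ro20-1724 (0.1 mM final) and compounds for 10 min at room temperature. NKH477 (200nM) was then added for 30 min. cAMP was read by HTRF.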

[20] = target: D(2) dopamine receptor (Homo sapiens) (UniProt P14416); assay: Dopamine D2 receptor (DRD2) small molecule antagonists, cell-based qHTS assay (AID 1963595; active = well fitted inhibition curve with a large enough effect in the signal ratio in the repeat runs, with a control signal flat; the % refers to the signal ratio)
In short: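 Antagonist mode in DRD2-HEK293 cells: after compound addition with 0.1 mM Ro20-1724, cells received quinpirole (12 nM) and NKH477 (200 nM) for 30 min at room temperature; HTRF cAMP read after 1 h detection.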

Measured: Potency

Cc1cc(NS(=O)(=O)c2ccc(N)cc2)nc(C)n1
inactive: all assays above

CC(=O)O[C@H]1CC[C@@]2(C)C(=CC[C@@H]3[C@@H]2CC[C@]2(C)C(C(C)=O)=CC[C@@H]32)C1
not listed: [19]
inactive: all other assays above

C=CC(C)(O)CCCC(C)CCCC(C)CCCC(C)C (stereo not drawn)
not listed: [16] | [18]
inactive: all other assays above

COc1cc2c(cc1OC)-c1cc3ccc(OC)c(OC)c3c[n+]1CC2
not listed: [15] | [17] | [18] | [19] | [20]
inactive: all other assays above

CCN(CC)CCNC(=O)COc1ccc(Cl)cc1
not listed: [17] | [19]
inactive: all other assays above

NC(=O)NS(=O)(=O)c1ccc(N)cc1
not listed: [15]
inactive: all other assays above

O=C(O)C1CCC1
not listed: [19]
inactive: all other assays above
